Source: PubChem
This excerpt belongs to a sample that is enriched for hits.
VDR inh: inhibitors of human vitamin D receptor; Potency, µM, inactives show max response, negative = inhibition, hits mostly inhibitors; 0.93% of 400,000 active; VDR-SRC2-3 peptide fluorescence polarization, 2 h; AID 504847; P11473; note: % is set by controls: 0 for no effect and ±100 for the full control effect
Target sequence (P11473 whole entry, looked up): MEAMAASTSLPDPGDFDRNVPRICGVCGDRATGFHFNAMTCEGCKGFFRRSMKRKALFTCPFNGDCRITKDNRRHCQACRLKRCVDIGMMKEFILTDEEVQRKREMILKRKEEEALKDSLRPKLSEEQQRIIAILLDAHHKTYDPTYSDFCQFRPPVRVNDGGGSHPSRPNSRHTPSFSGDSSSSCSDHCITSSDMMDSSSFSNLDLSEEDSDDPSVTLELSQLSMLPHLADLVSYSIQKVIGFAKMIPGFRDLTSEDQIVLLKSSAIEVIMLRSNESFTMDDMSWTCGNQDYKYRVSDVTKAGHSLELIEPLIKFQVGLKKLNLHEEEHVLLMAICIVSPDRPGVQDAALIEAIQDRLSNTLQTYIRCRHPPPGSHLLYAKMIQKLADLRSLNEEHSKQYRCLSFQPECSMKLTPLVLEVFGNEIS
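FP read-out; VDR + SRC2-3 coactivator peptide; 23 nl compound by pintool; 2 h RT incubation; reagents held at 4 deg C, protected from light.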
12-LOX inh: ALOX12 (human) lipoxygenase inhibition. P18054. purified 12hLO, xylenol orange hydroperoxide absorbance. Potency, µM (highest dose often 108 µM), without a hit: at the highest dose activity change, negative = inhibition, most hits filed as inhibitors. 1.1% of 580,000 active. AID 1671190; note: % is set by controls: 0 for no effect and ±100 for the full control effect
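Purified human 12hLO at 150 nM in 25 mM Hepes, 0.01% Triton X-100, pH 7.0, preincubated 15 min at room temperature with compound. Reaction started with 40 uM arachidonic acid, 30 min at room temperature. Hydroperoxide measured by Fe-xylenol orange, 573/405 nm absorbance ratio.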
Sfp inh: inhibitors of Bacillus subtilis Sfp phosphopantetheinyl transferase. Potency, µM, without a hit: largest response in the series, negative = inhibition, most hits filed as inhibitors. Biochemical Sfp PPTase activity, qHTS. 3.5% of 310,000 active;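 note: the enzyme is Sfp with the accession as filed and its product quenches rhodamine fluorescence; 0% = enzyme reaction without inhibitor and -100% = no enzyme wells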
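Fluorescence-quenching assay: 15 nM Sfp-PPTase preincubated 15 min at room temperature with compound, then 5 uM rhodamine-CoA and 12.5 uM BHQ-2-labelled YbbR peptide added. Fluorescence (ex 525/em 598 nm) read at start and after 30 min; difference gives rate.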
GRP78 ERSR act: induces the endoplasmic reticulum stress response in human glioma cells | U87-MG GRP78 promoter luciferase reporter, 16 h | Potency, µM, for inactives: at the highest dose activation, hits mostly activators | 0.02% of 420,000 active | AID 602332; note: series mostly up to about 76 µM; % of control where 0% means no effect; nearly all actives have a fitted effect of over 35% in size
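ERSR induction read as luciferase luminescence (Bright-Glo, 10 min at room temperature) in stably transfected human U87-MG glioma cells exposed to compounds for 16 h, using GRP78 as sensor.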
G9a inh: G9a (human) methyltransferase inhibition; Q96KQ7; Potency, µM (titrated, usually from 102 µM), for inactives: top-dose activity, negative = inhibition, usual class: inhibitors; AID 504332; G9a H3K9 monomethylation, AlphaScreen, 2 h; 8.8% of 350,000 active; note: % is set by controls: 0 for no effect and ±100 for the full control effect; nearly all actives have a fitted effect of over 75% in size
Target sequence (Q96KQ7 913-1193 limits assumed): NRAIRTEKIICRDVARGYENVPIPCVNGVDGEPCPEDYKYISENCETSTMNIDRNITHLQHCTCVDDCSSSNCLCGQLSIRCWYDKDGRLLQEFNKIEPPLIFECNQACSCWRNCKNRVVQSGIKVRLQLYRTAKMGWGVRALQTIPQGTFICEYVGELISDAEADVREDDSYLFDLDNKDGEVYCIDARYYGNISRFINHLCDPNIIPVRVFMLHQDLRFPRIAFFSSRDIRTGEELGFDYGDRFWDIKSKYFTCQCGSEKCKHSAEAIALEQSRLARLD
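Enzyme 20 nM + cpd, 15 min RT; add b-H3K9 pep 500 nM / SAM 20 uM; 2 h RT; anti-H3K9me1 Ab 0.5 ug/mL + SA donor / anti-rabbit acceptor beads 20 ug/mL each, 10 min; AlphaScreen read.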
The depositor's hits bear a star; ? = inconclusive; / = no result shown; ! = a repeat was not active; [ ] = dose if it differs, or a comment. Calls come from the whole dose curve; as a rule, active = well fitted curve in the direction sought with a large enough effect; inconclusive = small, poorly fitted or top-dose-only effect, or another doubt; inactive = no such curve, though single readings can be large; an effect the other way counts as inactive or inconclusive. Potency is the fitted concentration of half-maximal effect.

SMILES | VDR inh | 12-LOX inh | Sfp inh | GRP78 ERSR act | G9a inh
Cc1cc(C)c(OCCCCN(C)C)c(Br)c1 | -1% | -15% | -26% | -6% | 10µM*
C#CCOCCOCCOCCNc1nc(N2CCN(C(=O)Cn3cc(CCCCN)nn3)CC2)nc(N2CCN(C(=O)Cn3cc(CCCN=C(N)N)nn3)CC2)n1 | 5% | 2.5µM* | / | -5% | 4%[2.33 µM]
N#CCc1nn2c3c(cnc2c1C#N)C(=O)CCC3 | -6% | 4% | -18% | -3% | 45µM*
Cc1ccc2c(c1)c1c3n2CCN(CC(O)CNC(C)C)C3CCC1 (stereo not drawn) | -11% | ? | 6% | -2% | ?
O=C(CCl)N(Cc1ccccc1)c1ccccc1 | -6% | -21% | 11% | -13% | -33%
O=C(Nc1ccc(Cl)cc1)N1CCN(CCc2ccncc2)CC1 | / | 7% | / | / | /
O=S(=O)(c1ccccc1Cl)N1CCn2cccc2C1c1ccccc1F (stereo not drawn) | / | -27% | / | / | /
Cc1cc(=O)[nH]c(NN=C2CCCCC2C)n1 (stereo not drawn) | -11% | 33% | / | -3% | /
CC(=O)Nc1ccc(C(=O)N2CCC3(CC2)N=C(c2ccc(C)cc2)NO3)cc1 | / | 48% | / | / | /
N#CC(c1cccc(Cl)c1)c1ccc2c(C(F)(F)F)cc(C(F)(F)F)nc2n1 (stereo not drawn) | -14% | 6% | -2% | -8% | 14µM*
S=C(NCc1ccc(Cl)cc1)Nc1ccc(Nc2ccccc2)cc1 | / | 18µM* | / | / | /
O=C(CC1CCCCC1)N1CCC2(CC1)NC(=O)N(c1cccc(F)c1)N2 | / | 2.8µM* | / | / | /
Cc1ccc(-c2ccc(CCC(=O)O)n2-c2ccc(C(C)C)cc2)cc1 | -19% | ? | / | 20% | 16µM*
N#C/C(=C(/O)CCCl)c1ccccn1 | 1% | 0% | -20% | 1% | 32µM*
N#Cc1cn(CC(=O)Nc2cccc(Cl)c2Cl)c2ccccc12 | / | 13% | / | / | /
O=C(CSc1nc2ncc(Cl)cc2[nH]1)c1ccc2c(c1)OCO2 | 7% | ? | 10% | -7% | ?
CN(C)CCCN(C(=O)c1cccc(Br)c1)c1nc2c(F)cc(F)cc2s1 | / | -13% | / | / | /
CC(=O)Nc1nc2c(s1)CCc1ccccc1-2 | 13% | 3% | -9% | 9% | 0%[59 µM]
CC(C)CCN1CCC2(Cc3ccccc3CNC2=O)C1 (stereo not drawn) | / | 9%[12.5 µM] | / | / | /
CC1(C)Cc2c(sc(NC(=O)/C=C/C(=O)O)c2C#N)CO1 | -16% | -17% | -11% | -3% | /
Cc1ccc[n+](C2C(c3ccc([N+](=O)[O-])cc3)C(C#N)=C([S-])NC2(O)C2CC2)c1 (stereo not drawn) | -20% | -18% | 25µM* | 0% | 16µM*
O=C(CSc1ncnc2ccccc12)N1CCCC1 | 1% | -11% | 25% | 1% | -19%
O=C(NCc1ccccc1)c1nc(Cc2c[nH]c3ccccc23)no1 | / | -3% | / | / | /
Cc1cc(-c2n[nH]c(=S)n2/N=C/c2ccc(C)o2)n[nH]1 | 7% | 1% | -15% | -6% | 7.9µM*
CCc1ccc2[nH]c(=O)c(CN(Cc3ccc(OC)cc3)Cc3nnnn3CCOC)cc2c1 | 11% | -23% | 13µM* | -5% | ?
SMILES | VDR inh | 12-LOX inh | Sfp inh | GRP78 ERSR act | G9a inh
O=[N+]([O-])c1ccc(-n2nnnc2-c2ccccc2)cc1 | 22µM* | -6% | 16% | -3% | -11%
O=S(=O)(Cc1ccc(F)cc1Cl)C12CC3CC(CC(C3)C1)C2 | / | 22% | / | / | /
C=CCOc1cccc(C2C(C(=O)c3ccco3)=C(O)C(=O)N2CCN2CCOCC2)c1 (stereo not drawn) | 1% | ? | -15% | 0% | -27%[12.7 µM]
O=[N+]([O-])c1ccc(Cl)cc1CN1CCCCCC1 | -5% | 5µM* | 2% | -5% | 22µM*
Fc1ccc(OC2CN(Cc3ccccc3)C2)cc1F | / | 2%[176 µM] | / | / | /
Cn1c(Cc2ccc3c(c2)OCO3)nnc1SCC(=O)N1CCc2ccccc2C1 | -6% | -19% | 19% | -4% | 45µM*
COc1ccc(CC(=O)N/N=C/c2ccc(-c3cccc(C(=O)O)c3)o2)cc1OC | -11% | 1% | 14µM* | 1% | 40µM*
O=C(CSc1nncs1)Nc1cc(S(=O)(=O)N2CCOCC2)ccc1N1CCCC1 | -14% | ? | / | -3% | 35µM*
CCOC(=O)c1c(S(=O)(=O)N2CCCCCC2)c(C)n(C)c1C | ? | 138% | 7% | -3% | 21%
COC(=O)[C@@H]1CC[C@H](C)[C@@H](c2ccc(C)cc2)N1C(=O)c1ccc(/C=N/O[C@@H](C)CN2CCCCc3nc(C)c(C)cc32)cc1 | / | / | 25µM* | / | 32µM*
CCN(CC)CCNC(=O)c1cc2c(-c3cccc(OC)c3)nn(C)c2s1 | 12% | ? | 0% | -7% | 79µM*!
CC(=O)c1cnc(-c2cccc(Cl)c2)s1 | -17% | 0% | 21% | 9% | -4%
CC(C)(S)[C@@H](N)C(=O)O | ? | ? | 50µM* | -3% | ?
CC(=O)Nc1cc(-c2ccccc2N(C)C)cn2c(-c3ccc(S(C)(=O)=O)cc3)cnc12 | / | -14% | / | -3% | /
N#CC1=C(N)OC2=C(C1c1cccnc1)S(=O)(=O)N(Cc1ccccc1)c1ccccc12 (stereo not drawn) | / | -19% | / | / | /
CCC(=O)Nc1ccc(C2C(=O)c3ccccc3C2=O)cc1 | -11% | ? | 6% | -3% | 34%[0.501 µM]
CCCC(=O)Nc1ccc2c(c1)nc(CN1CCN(C(=O)OCC)CC1)n2C | 25% | 0% | 5% | 0% | 18%
Cc1ccc(NC2=C(N3CCOCC3)C(=O)c3ccccc3C2=O)cc1 | ? | ? | -9% | -2% | ?
Cc1ccc(C)c(C(=O)Nc2ccc(-c3nc4ccccc4s3)cc2)c1 | / | 26% | / | / | /
O=[N+]([O-])c1ccccc1-c1ccc(CN2CCN(c3ccccc3)CC2)o1 | -18% | ? | ? | -2% | 40µM*
FC(F)Sc1ccc(NC(=S)NCCC2=CCCCC2)cc1 | / | 18µM* | / | / | /
COc1ccc(OC)c(NC(=O)CC2CC3CCC2C3)c1 (stereo not drawn) | / | 31% | / | / | /
Cc1cccc(OCC(=O)N2CCCN(c3cc(-c4ccc(Cl)cc4)[nH]n3)CC2)c1 | / | 19% | / | / | /
Cc1ccccc1NC(=S)N/N=C1\CC(C)(C)Oc2ccc(O)cc21 | 7% | 40µM* | 17% | -1% | 35µM*
Fc1ccccc1N1CCN(CCCc2ccccc2)CC1 | -2% | -23% | -16% | -2% | 35µM*
CCC(=O)c1ccc(OCC(O)CNCc2ccc(F)cc2)cc1 (stereo not drawn) | -15% | -1% | 20% | -1% | 17%
COC(=O)c1c(C)[nH]c(O)c1C=Nc1ccc(C#N)cc1 | -17% | -12% | 45µM* | 1% | 18µM*
